Reference: PubChem BioAssay AID1159580 (chemical genetic matrix, 2015)
The whole screen tested about 5,500 compounds, of which about 2,000 (36%) were called active. Another 18% or so got no clear call; they are omitted. Cut-off read from the data, not from the text of the source: active = normalized growth mostly below about 0.91 (no sharp cut-off); inconclusive = no clear call, values can overlap the other calls; inactive = mostly above about 0.92. This is one part of the list.

Assay: chemical genetic growth profiling, strain panel (AID 1159580);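 note: tested at 20 µM; growth read once vehicle control cultures reached saturation at 30 °C; 1 = growth at the plate median or of vehicle wells; lower values mean less growth of the strain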
Conditions: S. cerevisiae deletion strains, growth OD
[1] = locus YPL055C, strain LGE1, stronger effect = lower value
[2] = locus YPL241C, strain CIN2, stronger effect = lower value

Measured: normalized growth

CC(C)NC(C)Cc1ccc(I)cc1 (stereo not given)
inactive: locus YAL013W, strain DEP1, stronger effect = lower value 0.999 | locus YAL040C, strain CLN3, stronger effect = lower value 1.01 | locus YCL061C, strain MRC1 (second series), stronger effect = lower value 1.01 | locus YDR150W, strain NUM1, stronger effect = lower value 1.01 | locus YDR363W, strain ESC2, stronger effect = lower value 0.995 | locus YER002W, strain NOP16, stronger effect = lower value 1 | locus YNL175C, strain NOP13, stronger effect = lower value 1.01 | locus YNL197C, strain WHI3, stronger effect = lower value 1.01 | locus YNL224C, strain SQS1, stronger effect = lower value 1 | locus YNL322C, strain KRE1, stronger effect = lower value 1 | locus YOR083W, strain WHI5 (second series), stronger effect = lower value 0.998 | [1] 0.991 | [2] 1.02

COC(=O)CC1C(C)(C)C(=O)C2CC3(O)C4=CC(=O)OC(c5ccoc5)C4(C)CCC3C1(C)C2=O (stereo not given)
inactive: locus YBR021W, strain FUR4, stronger effect = lower value 1 | locus YBR229C, strain ROT2, stronger effect = lower value 1 | locus YCL029C, strain bik1, stronger effect = lower value 0.983 | locus YDL035C, strain GPR1, stronger effect = lower value 1.01 | locus YDL074C, strain BRE1, stronger effect = lower value 1 | locus YDL101C, strain DUN1, stronger effect = lower value 1 | locus YDL185W, strain tfp1, stronger effect = lower value 0.981 | locus YDL192W, strain arf1, stronger effect = lower value 0.99 | locus YDR101C, strain arx1, stronger effect = lower value 0.997 | locus YDR162C, strain NBP2, stronger effect = lower value 1.02 | locus YDR318W, strain mcm21, stronger effect = lower value 0.977 | locus YDR388W, stronger effect = lower value 0.982 | locus YDR502C, strain sam2, stronger effect = lower value 0.992 | locus YER110C, stronger effect = lower value 0.983 | locus YER155C, strain BEM2, stronger effect = lower value 1 | locus YER167W, strain BCK2, stronger effect = lower value 1.01 | locus YGL078C, strain dbp3, stronger effect = lower value 0.982 | locus YGL086W, strain mad1, stronger effect = lower value 0.993 | locus YGL248W, strain PDE1, stronger effect = lower value 1 | locus YGR135W, strain pre9, stronger effect = lower value 0.985 | locus YGR252W, strain gcn5, stronger effect = lower value 0.906 | locus YHR030C, strain SLT2, stronger effect = lower value 1.01 | locus YHR079C, strain IRE1 (second series), stronger effect = lower value 0.977 | locus YHR094C, strain hxt1, stronger effect = lower value 0.985 | locus YHR129C, strain ARP1, stronger effect = lower value 1 | locus YHR200W, strain rpn10, stronger effect = lower value 0.986 | locus YIL066C, strain RNR3, stronger effect = lower value 1.01 | locus YIL073C, strain SPO22, stronger effect = lower value 1.03 | locus YIL125W, strain kgd1, stronger effect = lower value 0.984 | locus YIR030C, strain dcg1, stronger effect = lower value 0.989 | locus YJL095W, strain BCK1, stronger effect = lower value 1.02 | locus YJL134W, strain LCB3, stronger effect = lower value 1 | locus YJL168C, strain set2, stronger effect = lower value 0.982 | locus YJL187C, strain SWE1 (second series), stronger effect = lower value 1 | locus YJR043C, strain POL32, stronger effect = lower value 0.997 | locus YKL009W, strain mrt4, stronger effect = lower value 0.989 | locus YKL068W, stronger effect = lower value 0.993 | locus YKL085W, strain MDH1 (second series), stronger effect = lower value 0.991 | locus YKL085W, strain MDH1, stronger effect = lower value 0.991 | locus YKR001C, strain vps1, stronger effect = lower value 0.97 | locus YLR039C, strain RIC1, stronger effect = lower value 1.05 | locus YLR058C, strain SHM2, stronger effect = lower value 1 | locus YLR102C, strain apc9, stronger effect = lower value 0.988 | locus YLR262C, strain YPT6, stronger effect = lower value 1.13 | locus YLR268W, strain sec22, stronger effect = lower value 0.977 | locus YLR342W, strain FKS1 (second series), stronger effect = lower value 0.992 | locus YLR371W, strain rom2, stronger effect = lower value 0.986 | locus YLR418C, strain cdc73, stronger effect = lower value 0.966 | locus YML016C, strain PPZ1, stronger effect = lower value 1 | locus YML032C, strain rad52, stronger effect = lower value 0.982 | locus YML124C, strain tub3, stronger effect = lower value 0.988 | locus YMR078C, strain ctf18, stronger effect = lower value 0.991 | locus YMR223W, strain ubp8, stronger effect = lower value 0.992 | locus YMR307W, strain GAS1, stronger effect = lower value 0.985 | locus YNL067W, strain RPL9B, stronger effect = lower value 1.01 | locus YNL128W, strain TEP1, stronger effect = lower value 1.01 | locus YNL233W, strain BNI4, stronger effect = lower value 1.01 | locus YNL250W, strain rad50, stronger effect = lower value 0.986 | locus YNL271C, strain bni1, stronger effect = lower value 0.979 | locus YNL298W, strain CLA4, stronger effect = lower value 0.982 | locus YNL307C, strain MCK1, stronger effect = lower value 0.986 | locus YNR052C, strain pop2, stronger effect = lower value 0.978 | locus YOL012C, strain htz1 1.11 | locus YOL147C, strain pex11, stronger effect = lower value 0.983 | locus YOR061W, strain CKA2, stronger effect = lower value 1.01 | locus YOR069W, strain VPS5, stronger effect = lower value 1 | locus YOR136W, strain idh2, stronger effect = lower value 0.978 | locus YOR144C, strain elg1, stronger effect = lower value 0.985 | locus YOR184W, strain ser1, stronger effect = lower value 0.992 | locus YOR316C, strain cot1, stronger effect = lower value 0.991 | [1] 0.994 | [2] 1 | locus YPR119W, strain clb2, stronger effect = lower value 0.999 | locus YPR141C, strain kar3, stronger effect = lower value 0.99 | locus YPR163C, strain tif3, stronger effect = lower value 0.982 | locus YPR167C, strain met16, stronger effect = lower value 0.985 | strain wtn01, stronger effect = lower value 0.99
